The campaign covered roughly 330,000 compounds. About 40 (0.01%) were called active. The sample as a whole holds a higher share of actives than the screen did. A number with no mark means an inactive call. Calls come from the whole dose curve; as a rule, active = well fitted inhibition curve with a large enough effect; inconclusive = small, poorly fitted or top-dose-only effect, or effect the other way; inactive = flat fitted curve, though single readings scatter.
Potency is the fitted concentration of half-maximal effect.

Chain of Ubiquitin carboxyl-terminal hydrolase 2 (Homo sapiens) (O75604 whole entry, looked up): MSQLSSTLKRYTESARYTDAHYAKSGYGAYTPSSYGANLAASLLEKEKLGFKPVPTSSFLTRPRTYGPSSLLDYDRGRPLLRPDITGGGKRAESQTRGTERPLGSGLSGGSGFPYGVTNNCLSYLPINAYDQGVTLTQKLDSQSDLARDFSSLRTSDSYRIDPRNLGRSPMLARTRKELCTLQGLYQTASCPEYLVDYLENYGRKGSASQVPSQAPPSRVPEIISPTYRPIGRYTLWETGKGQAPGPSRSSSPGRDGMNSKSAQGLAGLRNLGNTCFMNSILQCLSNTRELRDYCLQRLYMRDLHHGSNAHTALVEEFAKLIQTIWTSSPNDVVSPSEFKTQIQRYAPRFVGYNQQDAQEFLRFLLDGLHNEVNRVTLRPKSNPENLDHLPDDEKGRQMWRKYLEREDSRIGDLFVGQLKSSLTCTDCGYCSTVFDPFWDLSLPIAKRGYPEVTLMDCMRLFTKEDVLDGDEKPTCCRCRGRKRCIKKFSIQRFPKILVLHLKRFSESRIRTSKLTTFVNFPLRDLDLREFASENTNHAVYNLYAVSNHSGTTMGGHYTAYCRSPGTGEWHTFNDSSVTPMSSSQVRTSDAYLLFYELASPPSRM

This test addresses Ubiquitin carboxyl-terminal hydrolase 2 (Homo sapiens) (UniProt O75604). Nature of the test: qHTS Assay for Inhibitors of Ubiquitin-specific Protease USP2a Using CHOP2 as the Reporter. Particulars: USP2 core, Ub-CHOP2 coupled fluorogenic reporter, 485/531; series mostly up to 38.3 µM; activity change, negative = inhibition: at the top concentration. The source says:
NIH Molecular Libraries Screening Centers Network [MLSCN] NIH Chemical Genomics Center [NCGC] MLSCN Grant: XO1-MH079852-01 PI Name: Nicholson, Ben. Progenra Inc, Malvern, PA NCGC Assay Overview: Homeostasis of cellular proteins is maintained through a combination of synthesis and degradation. The pathway that accounts for the majority of protein degradation is the ubiquitin-proteasomal pathway. Ubiquitin (Ub) is highly conserved in all cells and the generation of a multi-Ub chain typically targets proteins for degradation by the proteasome. However, ubiquitination is highly reversible and dynamic. Deubiquitination, the reverse process, is catalyzed through the action of enzymes referred to as isopeptidases or deubiquitinating enzymes (DUBs). This group of enzymes is collectively responsible for maintaining adequate pools of free ubiquitin and regulating the ubiquitination status of cellular proteins. The class of DUBs referred to as the ubiquitin-specific proteases (USP) family functions endoproteolytically to cleave Ub chains from a wide range of protein substrates. USP2a deubiquitinates fatty acid synthase (FASN) which has recently been identified as an emerging oncology target. To identify inhibitors of USP2a a cell-free assay was employed. […] The reporter enzyme chosen is an enterokinase called CHOP2, which is activated when the Ub is cleaved by USP2. The free and now activated reporter can subsequently act on its reporter substrate. Thus, this coupled assay gives a fluorescent read-out at excitation/emission wavelengths of 485/531. The assay was developed by Progenra, Inc. and has been licensed for sale by LifeSensors, Inc. as Ub-CHOP2-Reporter-Kit (#PR1101).
NCGC Assay Protocol Summary: The assay buffer, prepared fresh at the day of the assay, contains 20mM Tris-HCl pH 8.0, 2mM CaCl2, 2mM beta-Mercaptoethanol, 0.05% CHAPS. 3ul of 20nM (10nM final) USP2 core, which is stored on ice, is dispensed into a medium-binding black solid Kalypsys 1,536 well plate using the Kalypsys dispenser. The assay plate is then pinned with 23nL compound with the Kalypsys pintool in columns 5-48. The controls are pinned as follows: column 1 two-fold dilutions of 2M NEM in duplicate; column 2 2M NEM (final concentration 38.2mM); column 3&4 DMSO. The assay plate is incubated at RT for 30min. Subsequently, 1.5uL of 100nM (25nM final) Ub-CHOP2 and 1.5uL of 100nM (25nM final) Reporter Substrate (both stored on ice and protected from light) were dispensed into the plate using the Kalypsys dispenser. Plates were read after 60min RT incubation on a ViewLux (Perkin Elmer) plate reader using the following wavelengths Ex 485nm /Em 531nm. Data were normalized to the to AC100 inhibition (NEM). Concentration-response curves were fitted to the normalized data and the concentration-response curves were then classified based on curve quality (r2), response magnitude and degree of measured activity. The time zero reading was used to flag fluorescence artifacts. Keywords: ubiquitination, deubiquitination, proteases, profluorescent, MLSMR, MLPCN, NIH Roadmap, qHTS, NCGC
For the molecule `CSC1=NCCN1C(=O)c1ccc(S(=O)(=O)N2CCOCC2)cc1`, the “activity change, negative = inhibition” value is -11.3%.

For `O=C(Nc1cc(N2CCOCC2)ncn1)NC1(C(F)(F)F)Oc2ccc(Cl)cc2O1` (stereo not drawn), the “activity change, negative = inhibition” value is -0.0506%.

On to `Cc1nc2nc(COc3ccccc3)[nH]n2c(=O)c1C`, for which the “activity change, negative = inhibition” value is 1.56%.

Turning to `COC(=O)c1ccc(OC(=O)c2nn(C)cc2Cl)c(OC)c1`, the “activity change, negative = inhibition” value was -0.26%.

As for `Cc1ccc(CNC(=O)Cn2c(=O)c3sccc3n(Cc3cccc([N+](=O)[O-])c3)c2=O)cc1`, the “activity change, negative = inhibition” value is -0.534%.

With `CCNC(=O)c1sccc1-n1cccc1`, the “activity change, negative = inhibition” value is 2.45%.

As for `NS(=O)(=O)c1ccc(NC(=S)NC(=O)c2cccnc2)cc1`, the “activity change, negative = inhibition” value was 0.624%.

In the case of `CC(=O)O[C@H]1CC[C@@]2(C)[C@@H](CC[C@@H]3[C@@H]2CC[C@]2(C)[C@@H](C(C)(C)O)C[C@@H]32)C1`, the “activity change, negative = inhibition” value was -0.0227%.

For `CCCN(CC(=O)NC(=O)NC1CCCCC1)CC(=O)Nc1cc(Cl)ccc1Cl`, the “activity change, negative = inhibition” value is -8.68%.

Turning to `CCC(C)NC(=O)C1CCC(=O)N1Cc1ccc(C)cc1` (stereo not drawn), the “activity change, negative = inhibition” value was 0.93%.

As to `Cc1cc(NC(=O)CN2CCCCC2C)nc2c1c(=O)oc1ccccc12` (stereo not drawn), the “activity change, negative = inhibition” value was 3.13%.

For the molecule `COc1ccccc1CNC(=O)CCCNS(=O)(=O)c1cccc2nsnc12`, the “activity change, negative = inhibition” value was 1.54%.

As for `O=C(Cc1csc(Nc2nc(=S)[nH]c3ccccc23)n1)NCCCN1CCN(c2cccc(Cl)c2)CC1`, the “activity change, negative = inhibition” value is 1.93%.

As to `Cc1cc(C)c(S(=O)(=O)N2CCOCC2)cc1C`, the “activity change, negative = inhibition” value was 1.87%.

Turning to `Cc1ccc(O)c(/C=N/NC(=O)COc2ccc3c(C)cc(=O)oc3c2)c1`, the “activity change, negative = inhibition” value was 0.0027%.

With `CN1C2CCC1/C(=C\c1ccccc1Cl)C(=O)/C2=C\c1ccccc1Cl`, the “activity change, negative = inhibition” value was 0.535%.

Turning to `O=C1C2C3C=CC(C3)C2C(=O)N1c1ccc(S(=O)(=O)Nc2nccs2)cc1` (stereo not drawn), the “activity change, negative = inhibition” value was -2.11%.

On to `COc1ccc2c(c1OC)C(=O)c1ccccc1C2=O`, for which the “activity change, negative = inhibition” value is 3.96%.

As to `COc1cccc(CC2(CO)CCN(Cc3cnc(-c4cccc(C)c4)nc3)CC2)c1`, the “activity change, negative = inhibition” value was 4.24%.

Turning to `Cc1cc(NS(=O)(=O)c2ccc(NC(=O)c3cccnc3)cc2)nc(C)n1`, the “activity change, negative = inhibition” value is 0.463%.

For `C[C@@H]1C[C@@H]2O[C@H]2/C=C\C=C\C(=O)Cc2c(Cl)c(O)cc(O)c2C(=O)O1`, the “activity change, negative = inhibition” value is 1.29%.

Turning to `C#CCOCCOCCOCCNc1nc(N2CCN(C(=O)CCCCCCCCCCNC(=O)Cn3cc(CCCCCN)nn3)CC2)nc(N2CCN(C(=O)CCCCCCCCCCNC(=O)[C@H](CO)n3cc(CCCSC)nn3)CC2)n1`, the “activity change, negative = inhibition” value is -26.9%.

Consider `COc1cc(OC)cc(C(=O)N[C@H](C(=O)OCC(=O)NC(C)c2ccccc2)C(C)C)c1` (stereo partly drawn), for which the “activity change, negative = inhibition” value was 0.189%.

As to `COc1cccc(CNS(=O)(=O)c2csc(C(N)=O)c2)c1`, the “activity change, negative = inhibition” value is 3.56%.

For `CC(C)c1ccc(-c2noc(C3CCCN(S(C)(=O)=O)C3)n2)cc1` (stereo not drawn), the “activity change, negative = inhibition” value is -7.49%.

Take `CC1CCc2c(nc3ncnn3c2Nc2ccc(OC(F)(F)F)cc2)C1` (stereo not drawn): the “activity change, negative = inhibition” value was 1.22%.

Turning to `C#CCOCCOCCOCCNc1nc(N2CCN(C(=O)CCCCCCCCCCNC(=O)[C@H](CCCCN)n3cc(C)nn3)CC2)nc(N2CCN(C(=O)CCCCCCCCCCNC(=O)[C@H](CO)n3cc(CCCSC)nn3)CC2)n1`, the “activity change, negative = inhibition” value is -8.88%.

For `Cc1ccc(C)c(CSc2nc(-c3ccco3)nc3c2c(=O)n(C)c(=O)n3C)c1`, the “activity change, negative = inhibition” value was -0.717%.

Regarding `COc1cc2c(C(=O)N3CCN(C)CC3)c(CSc3ccccc3)n(C)c2cc1Br`, the “activity change, negative = inhibition” value is -0.599%.

As to `CC(C)CC1NC(=O)c2cc(Cl)ccc2-n2c1nc1ccccc1c2=O` (stereo not drawn), the “activity change, negative = inhibition” value is 4.7%.

Consider `CCOc1ccc(NC(=O)c2ccc(NC(=O)COC(=O)c3ccc(NC(=O)CC#N)cc3)cc2)cc1`, for which the Potency was 7.94 µM (active).

On to `COc1ccc(Cl)cc1N(CC(=O)N1CCCCC1)S(C)(=O)=O`, for which the “activity change, negative = inhibition” value is 0.482%.

Take `Cc1ccc(CN2CCN(Cc3ccccc3-c3ccco3)CC2CCO)o1` (stereo not drawn): the “activity change, negative = inhibition” value was 9.71%.

Consider `CC1COC2C(O1)N(S(C)(=O)=O)CCN2S(C)(=O)=O` (stereo not drawn), for which the “activity change, negative = inhibition” value is -1.04%.

Turning to `COc1ccccc1/C=C/CN1CCC(CO)(Cc2ccccc2)CC1`, the “activity change, negative = inhibition” value is 1.37%.

As for `Cc1cccc(NC(=O)N(Cc2cc3cc(C)cc(C)c3[nH]c2=O)CC2COCCO2)c1` (stereo not drawn), the “activity change, negative = inhibition” value was 1.92%.

With `COc1ccc(C(c2nnnn2C2CCCCC2)N2CCN(c3ccccc3F)CC2)cc1` (stereo not drawn), the “activity change, negative = inhibition” value was -0.313%.

Consider `CC(C)[C@@H]1NC(=O)c2cc([N+](=O)[O-])cc(I)c2NCCC[C@@H](C(=O)NC(CC(=O)O)C(N)=O)NC(=O)[C@H](CO)NC1=O` (stereo partly drawn), for which the “activity change, negative = inhibition” value was -0.832%.

In the case of `Cc1c([N+](=O)[O-])c(N)nn1C`, the “activity change, negative = inhibition” value was 2.13%.

As for `Cc1ccc(NC(=O)N2CCC(O)(c3cccnc3)CC2)cc1`, the “activity change, negative = inhibition” value was 0.367%.

As to `COc1ccc(CS(=O)/C(Cl)=C(/Cl)C(=O)Nc2ccc(OC)nc2)cc1` (stereo not drawn), the “activity change, negative = inhibition” value is 0.612%.

Consider `O=C(CCc1nnc(Cc2ccc3c(c2)OCO3)o1)NCCc1ccccc1Cl`, for which the “activity change, negative = inhibition” value was 2.78%.

Turning to `CCC(C)[C@@H](C(=O)N1CCNCC1)n1cc(CCCCN)nn1` (stereo partly drawn), the “activity change, negative = inhibition” value is 1.67%.

With `CCCCCN(C(=O)CCC(=O)OCC(=O)NCc1ccc(OC)cc1)c1c(N)n(CCCC)c(=O)[nH]c1=O`, the “activity change, negative = inhibition” value was 0.688%.

Regarding `CSc1ncc(C(=O)Nc2ccc(C)cc2C)c(C)n1`, the “activity change, negative = inhibition” value is 1.33%.

Consider `Cc1csc(Nc2ccc(Cl)cc2)[n+]1-c1ccc(Cl)cc1`, for which the “activity change, negative = inhibition” value was -0.358%.

On to `COCc1ccc(C(=O)NC2CC(C)(C)Cc3c2cnn3-c2ccc(C)cc2)o1` (stereo not drawn), for which the “activity change, negative = inhibition” value is -0.305%.

With `Cc1nc(SC(C)C)[nH]c(=O)c1Cc1ccccc1`, the “activity change, negative = inhibition” value is -0.906%.

With `CC(C)(CNC(=O)c1cc(=O)[nH]c2ccccc12)N1CCOCC1`, the “activity change, negative = inhibition” value was 4.29%.

Consider `O=C(NNS(=O)(=O)c1ccc(F)cc1)c1cnccn1`, for which the “activity change, negative = inhibition” value was 2.02%.

On to `Cc1ccc(S(=O)(=O)Nc2nc(N)n(-c3ccccc3)n2)cc1`, for which the “activity change, negative = inhibition” value was 0.765%.

On to `CCOc1ncccc1C(=O)NNC(=O)c1cccc(S(=O)(=O)Nc2ccccc2OC)c1`, for which the “activity change, negative = inhibition” value was -1.34%.

For `Fc1ccccc1CNC(=S)Nc1ccc(Cl)cc1`, the “activity change, negative = inhibition” value is 1.75%.
